CHRM1 PAM – positive allosteric modulators of human M1 muscarinic receptor; P11229; CHO-K1 hM1, Fluo-8 calcium fluorescence, ACh EC20; 0% = ACh EC20, 100% = maximal ACh; 0.088% of 360,000 active; activation, % at 3 µM; in the data active = activation above about 19%, passing the limit was not always enough
Target sequence (P11229 whole entry, looked up): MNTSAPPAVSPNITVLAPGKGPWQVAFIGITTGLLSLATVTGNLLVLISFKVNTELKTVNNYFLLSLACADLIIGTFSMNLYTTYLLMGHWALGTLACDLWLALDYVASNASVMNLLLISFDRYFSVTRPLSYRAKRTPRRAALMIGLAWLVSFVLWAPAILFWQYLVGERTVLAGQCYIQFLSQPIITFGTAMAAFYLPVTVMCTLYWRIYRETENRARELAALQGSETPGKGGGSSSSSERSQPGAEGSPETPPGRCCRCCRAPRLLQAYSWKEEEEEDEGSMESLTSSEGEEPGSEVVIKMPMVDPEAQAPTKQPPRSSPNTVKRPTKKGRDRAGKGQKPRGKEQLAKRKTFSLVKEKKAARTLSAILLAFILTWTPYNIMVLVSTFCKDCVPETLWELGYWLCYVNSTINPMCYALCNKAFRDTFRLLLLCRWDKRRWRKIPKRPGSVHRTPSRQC
CHO-K1 Ca antag – counter-screen for M1 antagonists: effect in parental CHO-K1 cells | ATP-induced calcium, Fluo-8 fluorescence | inhibition, % at 3 µM | 0.6% of 360,000 active | AID 602250;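 active = inhibition above a per-plate cutoff, the plate's mean sample inhibition plus 3 SD, cut at about 24% in these data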;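 also: 0% = DMSO plus EC80 ATP and 100% = DMSO alone without ATP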
CHO-K1 Ca PAM – M1 PAM counterscreen hit in parental CHO-K1 cells | ATP EC20, Fluo-8 calcium fluorescence; 0% at ATP EC20, 100% at ATP max | activation, % at 3 µM | 0.02% of 360,000 active | AID 602247;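 active = activation above the run cutoff, the mean activation of all test compounds plus 3 SD, cut at about 40% in these data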;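 also: peak over basal fluorescence ratio in a 140 s read after ATP addition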
M1 ag – human M1 muscarinic receptor agonism; P11229; CHO-K1 hM1, Fluo-8 calcium fluorescence, agonist mode; 0% DMSO, 100% acetylcholine EC100; activation, % at 3 µM; 0.33% of 360,000 active; AID 588814;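 active = activation above the run's mean compound activation plus 3 SD, cut at about 16% in these data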;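 also: peak over basal fluorescence ratio within a 140 s kinetic read after compound addition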
M1 antag – blocks human M1 muscarinic receptor; P11229; CHO-K1 hM1, Fluo-8 calcium fluorescence, ACh EC80 antagonist; inhibition, % at 3 µM; 1.3% of 360,000 active; AID 588852;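 active = percent inhibition above its own plate's cutoff, namely the mean of that plate's compound wells plus 3 SD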;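 also: peak over basal fluorescence ratio during 140 s after agonist addition; 0% = ACh EC80 plus DMSO and 100% = DMSO alone without agonist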
M1 ag parental – nonselective activator or artifact in parental CHO-K1 cells; Fluo-8 calcium fluorescence; scaled to maximal ATP response, vehicle zero; activation, % at 3 µM; 0.48% of 360,000 active; AID 602248; in the data active = activation above about 15%;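 also: untransfected CHO-K1 host cells lacking M1 receptor as counterscreen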
* = called active by the depositor; . = no result given; ! = a repeat was not active. Compounds with a hit are over-represented: about 2.3% of the library has one in this group of screens.

SMILES	CHRM1 PAM	CHO-K1 Ca antag	CHO-K1 Ca PAM	M1 ag	M1 antag	M1 ag parental
O=C(c1ccc(OC2CCN(CCCc3ccccc3)CC2)cc1)N1CCCC1	-19	3	-15	-7	42*	1
Cc1cc(NC(=O)CCC(=O)N(c2ccccc2)C(C(=O)NC2CCCC2)c2ccccc2F)no1 (configuration not stated)	0	-14	6	-3	3	3
C#CCSc1nc(-c2cccs2)ccc1C#N	-8	-2	5	-5	6	0
COc1ccc(C(c2c(C)[nH]n(-c3ccccc3)c2=O)c2c(C)[nH]n(-c3ccccc3)c2=O)cc1OC	-3	0	28	0	14	15*
COc1ccc(NS(=O)(=O)c2cc(NC(=O)CCNC(C)=O)ccc2N2CCCCC2)cc1	-11	-11	18	-5	44*	1
CCC(=O)N(Cc1cc(=O)[nH]c2ccccc12)c1ccccc1	-22	-4	10	-7	31*	1
NC(=O)CSc1nnnn1CC(CC(=O)O)c1ccccc1 (configuration not stated)	11	25*	-6	0	0	0
Cc1noc(C)c1COC(=O)C1CCN(S(=O)(=O)c2ccc(F)cc2)CC1	-2	-13	7	-4	9	2
Cc1ccc(-c2nn(-c3ccc(F)cc3)cc2C(=O)N(C)CC(=O)Nc2ccc(N3CCOCC3)cc2)cc1	2	-9	-2	-2	-3	1
Cc1c(C#N)c(NC(=O)CCl)n(Cc2cccs2)c1C	4	-15	10	-6	0	0
CCCCN(CCCC)/C(N)=N/c1nc(C)cc(C)n1	0	-3	-11	-8	2	0
COc1cccc(CN2CCN(C(=O)c3ccc(-c4ccccc4)cc3)CC2)c1OC	8	10	10	-9	-3	16*
CCC(O)c1cc2c(cc1NC(=O)c1ccc(C)cc1)OCCO2 (configuration not stated)	-14	17	-7	-3	26*	0
Cc1nn2c(=O)[nH]cnc2c1Cl	1	15	-2	-2	-10	0
Cc1onc(-c2ccccc2)c1C(=O)NNC(=S)NC(=O)c1ccc2c(c1)OCO2	-14	1	-13	52*	19	55*
CCOc1ncccc1C(=O)NCc1ccccc1Cl	7	-3	-16	2	-2	0
Cc1c(/C=C/C(=O)c2ccccc2)cnn1C	0	-1	8	-1	1	16*
CCOc1ccc(NC(=S)NC(=O)/C=C/c2ccc(Br)cc2)c([N+](=O)[O-])c1	-5	-23	27	-3	37*	0
Cc1cc(Nc2ccc(Cl)cc2)nc(-c2ccccc2O)n1	-1	-7	16	-4	-2	1
CC(=O)c1ccc(N2CCN(CC(O)COC(c3ccccc3)c3ccccc3C)CC2)cc1 (configuration not stated)	-33	-4	4	-10	101*	6
Cc1nnc(NC(=O)c2sc3nc(-c4cccs4)cc(C(F)(F)F)c3c2N)s1	-23	22	1	52*	39*	20*
CN1CCN(C2=Cc3ccccc3Sc3cc(F)c(Cl)cc32)CC1	-21	-9	6	-3	69*	0
COc1ccc(CN(C)C(=O)CNC(=O)c2ccc3ccccc3c2)c(OC)c1	3	-10	5	-3	-3	5
CCCCCCCCCCCCCCCCn1cc[n+](C)c1	-30	7	2	-10	42*	0
COc1ccc(C(=O)Nc2nc3ccccc3s2)c(OC)c1	-2	1	-5	-6	-7	1
SMILES	CHRM1 PAM	CHO-K1 Ca antag	CHO-K1 Ca PAM	M1 ag	M1 antag	M1 ag parental
CC(=O)NCCNc1nc(NCc2cccs2)nc2ccsc12	-1	-6	-2	-3	-25	5
CCn1c(COc2ccccc2C)nnc1SCC(=O)Nc1cc(C)on1	12	-18	12	5	-10	0
CCOc1ccc(CCNC(=O)CCNC(=O)c2ccccc2Cl)cc1OCC	9	-2	0	-4	-11	1
Cc1ccc(S(=O)(=O)N2C[C@@H]3CCCC[C@@H]3[C@@H](C)[C@H]2c2cn(Cc3ccccc3)c3ncccc23)cc1	29*	-17	9	4	-2	-1
CN(C)CCOCCOc1ccccc1-c1ccccc1	-12	-14	28	-8	18	1
CN(Cc1ccccc1)S(=O)(=O)c1ccc2c(c1)n(C)c(=O)c(=O)n2C	7	0	12	-4	-14	0
Cc1ccc(C)c(CC(=O)N2CCCCC2c2cc(C(=O)Nc3cccc(C#N)c3)no2)c1 (configuration not stated)	-17	-7	15	6	18	7
Cc1ccc(S(=O)(=O)N2CCOCC2)cc1NC(=O)COC(=O)CNC(=O)c1ccc(Oc2ccccc2)cc1	-2	25*	-12	-4	7	2
CC(NC(=O)/C(=C/c1cccc([N+](=O)[O-])c1)NC(=O)c1ccco1)C(=O)O (configuration not stated)	2	-11	7	-4	2	0
CN(C)CCC(O)(c1ccccc1)c1ccccc1Cl (configuration not stated)	-24	-8	4	-8	38*	1
CC(=O)c1ccc(OCC(=O)Nc2cccc(S(=O)(=O)N3CCCC3)c2)cc1	-11	0	-12	-1	31*	14
CCN(CC)S(=O)(=O)c1ccc(NC(=O)c2ccc(N(C)S(C)(=O)=O)cc2)cc1	-11	9	-5	0	6	4
Cc1cc(OCC(=O)Nc2ccncc2)c(C)cc1Br	-19	32*	-15	4	37*	14
NC(Cc1ccccc1)c1csc(Nc2nccc(C(F)(F)F)n2)n1 (configuration not stated)	-4	5	5	6	16	2
Cc1cc2nc(-c3ccc(F)cc3)c(Cc3cccc(Cl)c3)n2c(C)c1Br	.	-8	13	.	.	0
CN(CC(=O)Nc1ccccc1Cl)C(=O)c1cccc(S(=O)(=O)N2CCN(c3ccccc3)CC2)c1	-7	28*	-18	-1	20	5

Assay outcomes as filed in PubChem BioAssay.
